Screening data (PubChem)
This is a sample that favours compounds with a hit; in the whole collection about 5.9% have one here.
ABHD5-PLIN5 inh: ABHD5-PLIN5 protein interaction inhibition; Split G. princeps luciferase complementation, luminescence, 4 h; inhibition, % at 4 µM; 360,000 tested, 0.78% active;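 active = inhibition above the mean inhibition across every tested compound plus 3 SD, cut at about 22% in these data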;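 also: 0% = DMSO only wells and the 100% control is not disclosed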
PRMT1 FP inh: inhibitors of human PRMT1; inhibition, % at 2.79 µM; 370,000 tested, 1.3% active; recombinant PRMT1, activity-based probe fluorescence polarization; AID 652257;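 active = inhibition above about 21% made by adding two undisclosed values, limit read from the data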
Target sequence (Q99873 whole entry, looked up): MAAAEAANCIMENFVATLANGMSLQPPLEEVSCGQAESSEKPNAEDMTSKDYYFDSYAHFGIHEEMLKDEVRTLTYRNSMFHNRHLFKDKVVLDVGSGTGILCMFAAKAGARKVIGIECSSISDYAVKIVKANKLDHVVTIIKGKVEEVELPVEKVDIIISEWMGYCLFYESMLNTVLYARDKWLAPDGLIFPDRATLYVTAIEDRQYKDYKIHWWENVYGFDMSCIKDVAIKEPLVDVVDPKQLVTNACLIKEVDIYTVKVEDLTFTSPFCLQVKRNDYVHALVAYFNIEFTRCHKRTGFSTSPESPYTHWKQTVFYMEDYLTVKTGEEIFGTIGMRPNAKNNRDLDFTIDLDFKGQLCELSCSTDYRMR
LANA-H2A inh: blocks KSHV LANA binding to histone H2A/H2B; Q9QR71; cell-free LANA-H2A/H2B peptide, fluorescence polarization; inhibition, % (test concentration not listed); 320,000 tested, 0.6% active; AID 2629; in the data active = inhibition mostly above about 10%, no sharp cut-off; inactive = mostly below about 6.7%
rCAG RNA binder: r(CAG) repeat RNA binding. TO-PRO-1 dye displacement fluorescence. inhibition, % at 3 µM. 370,000 tested, 1.3% active;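 active = inhibition above the plate cutoff, the mean of all test compounds on that plate plus 3 SD, cut at about 35% in these data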;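 also: 0% = DMSO alone and 100% = 100 µM mitoxantrone as full dye displacement; higher means more dye released from RNA so lower well fluorescence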
Rtt109 HAT inh: C. albicans Rtt109 histone acetyltransferase inhibition | inhibition, % at 34.9 µM | purified Rtt109/Vps75, ThioGlo CoA-SH fluorescence, 4 h | 330,000 tested, 0.16% active;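 active = inhibition of at least 50% in every replicate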
ALR inh: human ALR oxidase inhibition via reduced H2O2; purified ALR, DTT oxidation, H2O2 HRP-luminol luminescence; P55789; 290,000 tested, 3.8% active; inhibition, % (test concentration not listed);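 active = mean replicate inhibition above about 79%, with every replicate also reaching it, limit read from the data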
Target sequence (P55789 whole entry, looked up): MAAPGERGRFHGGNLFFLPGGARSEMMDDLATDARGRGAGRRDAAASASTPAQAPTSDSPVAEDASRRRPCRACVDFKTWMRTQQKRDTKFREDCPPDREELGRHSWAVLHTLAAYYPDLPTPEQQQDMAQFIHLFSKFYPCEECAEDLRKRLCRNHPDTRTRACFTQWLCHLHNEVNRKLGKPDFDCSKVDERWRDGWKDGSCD
PRMT1 confirm: PRMT1 (human) inhibition, FP confirmation | inhibition, % at 2.79 µM | 3,300 tested, 42% active | recombinant His-PRMT1, activity-based probe fluorescence polarization | shares compounds with PRMT1 FP inh;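 active = mean inhibition across replicates above the hit cutoff derived for the earlier primary screen, cut at about 22% in these data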
Numbers without * were called inactive; ? = inconclusive; nt = no result shown; + = active, no number.

SMILES	ABHD5-PLIN5 inh	PRMT1 FP inh	LANA-H2A inh	rCAG RNA binder	Rtt109 HAT inh	ALR inh	PRMT1 confirm
Cc1cc(C)c[n+](-c2[nH]c(=O)sc2/C=N/NC([S-])=Nc2ccccc2)c1	-6	48*	nt	-41	7	nt	31*
COc1ccccc1NC(=O)NNC(=O)c1ccc2ccccc2c1O	-6	-1	-4	19	-6	57	nt
Cc1ccc(-c2cc(C(=O)Nc3nccs3)c3ccccc3n2)o1	11	36*	5	21	3	-16	12
CC(C)NC(=O)c1onc(CSc2ccccc2)c1C(=O)O	-1	2	-2	1	-1	33	nt
COc1ccccc1Cn1c(=S)[nH]c2cc(C(=O)N3CC(C)CC(C)C3)ccc2c1=O (stereo not drawn)	3	2	nt	5	nt	nt	nt
Cc1ccc(-c2nc3cnccn3c2Nc2ccc3c(c2)OCCO3)o1	5	27*	3	-1	-2	99*	2
CCOC(=O)c1c(-c2ccc(C)o2)csc1NC(=O)CN1CCN(CC)CC1	18	79*	2	-3	26	-4	3
O=C(Nc1cccc(Cl)c1)c1ccc2ncsc2c1	-2	32*	-5	9	7	nt	-2
Cc1ccccc1-n1c(SCc2c(C)noc2C)nnc1-c1cccnc1	0	28*	6	18	-7	-13	13
Cc1ccc(/C=C/C(=O)Nc2cccc3cccnc23)o1	8	59*	4	7	-7	-10	23*
COc1ccccc1C=NNC(=O)c1ccncc1	7	-2	nt	1	-4	nt	nt
C#CCOCCOCCOCCNc1nc(N2CCOCC2)nc(N2CCN(C(=O)[C@H]([C@@H](C)CC)n3cc(CCCN=C(N)N)nn3)CC2)n1	-5	1	1	-2	2	-3	nt
Cc1cc(N)c(NC2=CC(=O)CC(C)(C)C2)cc1C	1	27*	0	-5	3	98*	-1
COC(=O)[C@]12C[C@H](CC(=O)NCCC(C)C)C(=O)N(Cc3ccccc3)C1=C[C@H](COCc1ccccc1)O[C@@H]2C	nt	3	nt	4	nt	nt	nt
Cc1ccc(S(=O)(=O)NCC(=O)N2CCN(c3ccccn3)CC2)cc1C	nt	-1	nt	-1	nt	nt	nt
Cc1ccc(NC(=S)NCCSc2ccc(Cl)cc2)cc1	-10	0	-5	1	-3	-5	nt
COc1ccc(OC)c(N=c2ssnc2Cl)c1	14	75*	-4	8	1	nt	81*
O=C(Nc1ccccc1O)c1ccc(Cl)cc1	2	0	3	3	-9	72	nt
CSc1nc(SCC(=O)NCc2ccco2)c2c3c(sc2n1)COC(C)(C)C3	12	38*	6	20	1	5	7
Cc1ccc(SSc2cc(C)ccc2N)c(N)c1	7	70*	1	6	1	-5	87*
CCCOc1ccc(-c2c(=O)n(O)c3ccccc3[n+]2[O-])cc1	2	32*	-4	14	-2	nt	5
CCCCCn1nnnc1C1(C)CCCC(=O)N1Cc1ccco1 (stereo not drawn)	nt	-5	nt	2	nt	nt	nt
COc1cccc(-c2nc(=S)c3c(n2Cc2ccco2)CCCC3)c1	1	26*	-5	14	0	10	1
CNC(=O)c1ccsc1NC(=O)CS(=O)(=O)c1ccc(F)cc1	5	2	nt	5	nt	nt	nt
C=CCN1[C@@H](Cc2ccccc2)COc2cc(F)ccc2S1(=O)=O	nt	2	nt	0	nt	nt	nt
SMILES	ABHD5-PLIN5 inh	PRMT1 FP inh	LANA-H2A inh	rCAG RNA binder	Rtt109 HAT inh	ALR inh	PRMT1 confirm
CCN1CCSc2ccc(C(=O)NCc3ccccc3F)cc21	-5	52*	2	15	-23	27	4
Cc1ccc(S(=O)(=O)NNc2nc3ccccc3nc2C(F)(F)F)cc1	-15	81*	0	4	7	33	18
CCn1c(COc2ccc(Cl)cc2)nnc1SCC(=O)Nc1ccccc1-c1ccccc1	nt	-9	nt	2	nt	nt	nt
O=C(CSc1nc(O)c(Cc2ccccc2)c(=O)[nH]1)c1ccccc1	-2	47*	-1	6	-42	nt	34*
COc1cccc(C(=O)NCCN2C(=O)C3C4C=CC(C4)C3C2=O)c1 (stereo not drawn)	nt	2	nt	1	nt	nt	nt
O=C(CNC(=O)c1cccs1)NCC(=O)OCC(=O)c1ccc([N+](=O)[O-])cc1	-24	70*	-2	1	?	96*	41*
Cc1ccccc1-n1c(O)cc(=O)[nH]c1=S	-6	28*	0	2	0	2	2
Cc1c(C(=O)NCc2ccc3c(c2)OCO3)sc2nc(-c3ccc(F)cc3)cn12	-2	29*	4	4	2	5	1
COc1cccc2c1C(=O)c1c(O)c3c(c(O)c1C2=O)C[C@](O)(C(C)=O)C[C@H]3O[C@@H]1C[C@@H](N)[C@@H](O)[C@@H](C)O1	11	+	11	0	?	-3	149*
CC(=O)OCC1=C(C(=O)O)N2C(=O)[C@@H](NC(=O)CSc3ccncc3)[C@H]2SC1	8	19	nt	16	-2	nt	nt
O=C(/C=C/c1cccc([N+](=O)[O-])c1)Nc1ccc(NC(=O)c2cccs2)cc1	-7	-1	nt	2	-7	nt	nt
Cc1ccn2c(NC3CCCCC3)c(-c3ccc(SC4CCCCC4)cc3)nc2c1	-4	1	nt	4	nt	nt	nt
C[C@H](CO)N1C[C@H](C)[C@@H](CN(C)S(=O)(=O)c2ccc3ccccc3c2)OCc2cnnn2CCCC1=O	10	0	nt	3	nt	nt	nt
Cn1c(=O)oc2cc(S(=O)(=O)N3CCN(c4cccc(C(F)(F)F)c4)CC3)ccc21	nt	2	nt	5	nt	nt	nt
O=C(NCc1cccnc1)c1cc(C2CCCCN2S(=O)(=O)Cc2ccccc2)on1 (stereo not drawn)	0	-1	nt	0	nt	nt	nt
Cc1cc(C)nc(N/N=C/c2c[nH]c3ccccc23)n1	0	1	-8	-4	-6	17	nt
c1cc(CNc2ccc3c(c2)OCO3)ccn1	2	37*	-6	-14	-7	87*	7
Cc1sc2nc(COC(=O)CNC(=O)c3ccccc3Cl)[nH]c(=O)c2c1C	nt	-5	nt	5	nt	nt	nt
CCCCc1c(O)nc(SCC(=O)c2ccccc2)[nH]c1=O	0	40*	8	1	-68	99*	38*
O=C(CCCOc1ccc(Cl)cc1)Nc1cccc(C(=O)O)c1	-5	0	-1	3	8	-5	nt
COc1ccc([C@H]2C[C@@H](O)[C@H](n3cc(C4CC4)nn3)CN2C(=O)c2cccs2)cc1	-14	-4	nt	3	nt	nt	nt
